Experimental findings from ChEMBL document CHEMBL3988442, “University of Dundee, Small-Polar-MMV Screening Library” (2021) are described below.

SMILES strings stand for the structures.

The target in the assay is T1, Aspartate--tRNA(Asp/Asn) ligase (Mycobacterium tuberculosis (strain ATCC 25618 / H37Rv)) (UniProt P9WFW3).
T1 sequence (whole entry): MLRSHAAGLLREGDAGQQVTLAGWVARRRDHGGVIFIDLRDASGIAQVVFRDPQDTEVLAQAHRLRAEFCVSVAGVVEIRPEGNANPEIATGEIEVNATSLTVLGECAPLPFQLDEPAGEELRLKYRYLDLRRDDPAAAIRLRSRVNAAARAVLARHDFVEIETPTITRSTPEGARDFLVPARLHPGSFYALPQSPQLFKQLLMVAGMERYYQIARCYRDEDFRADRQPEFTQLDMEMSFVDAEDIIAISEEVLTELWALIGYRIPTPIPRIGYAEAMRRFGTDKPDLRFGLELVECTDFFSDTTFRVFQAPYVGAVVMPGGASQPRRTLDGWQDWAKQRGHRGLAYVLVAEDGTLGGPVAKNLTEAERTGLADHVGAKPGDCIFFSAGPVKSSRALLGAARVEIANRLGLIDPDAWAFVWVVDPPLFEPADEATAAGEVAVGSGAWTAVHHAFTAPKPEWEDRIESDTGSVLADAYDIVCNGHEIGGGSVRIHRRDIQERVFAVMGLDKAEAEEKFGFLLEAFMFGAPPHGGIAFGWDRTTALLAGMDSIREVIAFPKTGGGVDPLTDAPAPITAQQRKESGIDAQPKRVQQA
Put plainly: Assay for Asp RNA synthetase-1 from Mycobacterium tuberculosis. The class given is functional. On the set-up: scale not given: in the data most compounds retested in dose-response had high values. The conditions noted are these: 30 µM.
With `Cn1cccc1C(=O)N1CCCC2(CCCN2Cc2cccnc2)C1` (stereo not given), the Percent Effect was 7.03%.

For `CN(c1ccncn1)C1CC2(CCN(C(=O)CCc3cccs3)C2)C1` (stereo not given), the Percent Effect was -1.32%.

Consider `Cc1nc(C)c(C(=O)N2CCCC2c2nnc3n2CCCCC3)s1` (stereo not given), for which the Percent Effect was -7.53%.

Regarding `Cc1ccnc(OCC(=O)N2CCC(C(N)=O)CC2)n1`, the Percent Effect was -6.44%.

Take `CN(C)CC1CN(c2ncnc3[nH]ccc23)CCO1` (stereo not given): the Percent Effect is -0.0146%.

Consider `CNc1cc2c(nn1)CCN(C(=O)c1ccc(-n3nccc3C)cc1)C2`, for which the Percent Effect is -2.02%.

Take `COc1cccc(C(=O)N2CCCCC2CNC(N)=O)c1` (stereo not given): the Percent Effect was 3.2%.

For `CCc1[nH]ncc1C(=O)N1CCCC(n2cccn2)C1` (stereo not given), the Percent Effect was -2.98%.

Turning to `O=C(c1cccs1)N1C[C@H]2CC[C@@]3(N=C(c4ccccc4)NC3=O)[C@H]2C1`, the Percent Effect was -3.42%.

Take `Cc1noc(NC(=O)c2ccc(Br)cc2)n1`: the Percent Effect was -2.92%.

Turning to `COc1ccc(CC(=O)N2C[C@@H]3COC[C@]3(CN(C)C)C2)cc1`, the Percent Effect is -5.29%.

Take `Cc1cnc(CN2CCCC(c3cc(C(N)=O)[nH]n3)C2)o1` (stereo not given): the Percent Effect was 9.73%.

For the compound `CCc1nc(CN(C)C2CCN(Cc3cnc(C)cn3)C2)no1` (stereo not given), the Percent Effect was 1.14%.

In the case of `CCn1nnc2c1C(COC)CN(C(=O)COc1ccccc1)C2` (stereo not given), the Percent Effect is -1.42%.

Take `O=C(COc1coc(CN2CCCCC2)cc1=O)Nc1ccccc1Cl`: the Percent Effect came to 0.319%.

Take `Cc1nc(CO[C@@H]2CN(Cc3cnn(C)c3)[C@@H]3COC[C@@H]32)cs1`: the Percent Effect was -6.31%.

`c1ccc(-c2nnc(CNCCn3cccn3)o2)cc1`: the Percent Effect was -5.08%.

`COCC1c2c(cnn2C)CCN1Cc1ccc(F)cc1` (stereo not given): the Percent Effect stood at 1.28%.

Turning to `CCc1ncc2c(n1)CN(C(=O)COC)C2`, the Percent Effect amounted to 2.9%.

Regarding `c1cc2c(cc1C1CCCN1Cc1nnnn1C1CC1)OCCO2` (stereo not given), the Percent Effect is -1.25%.
